# Test results as given in PubChem BioAssay (NCI).
# About 79,000 compounds went through this panel and 15% of them were active in at least one assay; those are over-represented in the sample as a whole. A number with no mark means an inactive call. The source made the active and inactive calls. Rule as the data show it: active = growth inhibition above about 70%; inactive = the rest.
# Experiments:
# [1] = NCI Yeast Anticancer Drug Screen. Data for the rad50 strain (AID 155);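 also: 0% = growth of vehicle-only cultures of the same strain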; conditions: S. cerevisiae rad50 strain growth inhibition, hits give high values
# Outline: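 Inhibition values express reduced yeast growth in compound-treated cultures relative to vehicle-treated controls.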
# [2] = NCI Yeast Anticancer Drug Screen. Data for the mec2-1 strain (AID 157); conditions: S. cerevisiae mec2-1 strain, hits give high values
# Outline: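 Using mec2-1 yeast: add compound, measure growth, express inhibition versus vehicle-treated cultures.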
# [3] = NCI Yeast Anticancer Drug Screen. Data for the sgs1 mgt1 strain (AID 161);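 also: 0% = growth of cultures given vehicle only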; conditions: S. cerevisiae sgs1 mgt1 strain, hits give high values
# Outline: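 Growth of a repair-deficient yeast mutant was monitored after compound treatment and expressed as inhibition relative to vehicle-treated cultures.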
# [4] = NCI Yeast Anticancer Drug Screen. Data for the cln2 rad14 strain (AID 165);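 also: 0% = growth equal to vehicle treated cultures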; conditions: S. cerevisiae cln2 rad14 strain, hits give high values
# Outline: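 Yeast strain cln2 rad14, bearing defects in cell cycle control and DNA repair, serves as the test system; values reflect growth inhibition compared with vehicle.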
# [5] = NCI Yeast Anticancer Drug Screen. Data for the bub3 strain (AID 167); conditions: S. cerevisiae bub3 mutant strain, hits give high values
# Outline: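 Steps: expose the mutant yeast strain to compound; grow alongside vehicle-treated cultures; measure growth; express inhibition against the vehicle cultures.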
# [6] = NCI Yeast Anticancer Drug Screen. Data for the mlh1 rad18 strain (AID 175); conditions: S. cerevisiae mlh1 rad18 strain growth inhibition, hits give high values
# Outline: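 Steps: expose repair-defective yeast to compound; measure growth; express inhibition against vehicle-treated controls.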
# [7] = at 5.0 µM (retest, dose inferred, filed as 0.5)
# [8] = at 50.0 µM (retest, dose inferred, filed as 5.0)
Structure (SMILES),"growth inhibition [1, 7] [%]","growth inhibition [1, 8]",growth inhibition ([1]; at 50.0 µM),"growth inhibition [2, 7] [%]","growth inhibition [2, 8]",growth inhibition ([2]; at 50.0 µM),"growth inhibition [3, 7] [%]","growth inhibition [3, 8]",growth inhibition ([3]; at 50.0 µM),"growth inhibition [4, 7] [%]","growth inhibition [4, 8]",growth inhibition ([4]; at 50.0 µM),"growth inhibition [5, 7] [%]","growth inhibition [5, 8]",growth inhibition ([5]; at 50.0 µM),"growth inhibition [6, 7] [%]","growth inhibition [6, 8]",growth inhibition ([6]; at 50.0 µM)
COc1cc(CNC(=O)CCCCCCCCCCSC#N)ccc1O,6,59%,82.1% (active),5,43%,85.2% (active),7,77% (active),83.6% (active),1,76% (active),81% (active),0,82% (active),86.7% (active),20,73% (active),81.2% (active)
CC1C[C@]2(C)C(=S)Nc3ccccc3[C@@H]2Nc2ccccc21 (some centres not stated),-1,43%,21.9%,8,55%,17.9%,23,74% (active),48.8%,26,60%,19.8%,24,82% (active),42.3%,6,58%,63.3%
O=C1C=CC(=O)c2nc3ccccc3nc21,5,98% (active),85.3% (active),2,99% (active),83.2% (active),1,98% (active),50.6%,-1,99% (active),-16.7%,-1,98% (active),90.1% (active),16,97% (active),91% (active)
CC(C)NCCCNc1nc(NCCCNC(C)C)c2nc(-c3ccccc3)c(-c3ccccc3)nc2n1,4,82% (active),52%,1,88% (active),58.7%,-2,86% (active),53.4%,-3,56%,55.8%,0,35%,50.1%,2,90% (active),57.2%
CN(N(P(c1ccccc1)c1ccccc1)P(c1ccccc1)c1ccccc1)P(c1ccccc1)c1ccccc1,-1,2%,88.7% (active),-5,9%,81.9% (active),-15,2%,88.2% (active),2,0%,64.2%,1,-4%,76.5% (active),-14,-17%,93.2% (active)
C/C([O-])=C1\Cc2ccccc2C1=O.C/C([O-])=C1\Cc2ccccc2C1=O.CC[O-].CC[O-].[Ti+4],25,25%,89% (active),17,17%,89.4% (active),4,4%,91.5% (active),4,4%,81% (active),4,4%,88.6% (active),20,20%,90.7% (active)
Cc1ccc(NC(=S)SCc2ccco2)cc1Cl,22,99% (active),99.5% (active),5,99% (active),99.8% (active),12,99% (active),99.7% (active),-3,99% (active),99.5% (active),-3,99% (active),99.7% (active),20,99% (active),99.6% (active)
FC(F)(F)c1nc2cc(SSc3cc4nc(C(F)(F)F)[nH]c4cc3Cl)c(Cl)cc2[nH]1,1,51%,97.5% (active),-1,85% (active),93.2% (active),0,87% (active),95% (active),-6,91% (active),65.8%,-18,61%,97% (active),-12,97% (active),97.7% (active)
CCNc1nc(C(F)(F)F)nc2nc[nH]c12,3,-5%,6.15%,1,4%,-5.75%,-22,-5%,-20.1%,-5,0%,92.7% (active),-4,-4%,3.4%,-3,-9%,39.9%
